Laboratory results as given in PubChem BioAssay (EPA / NIEHS).
“And” between values parts separate entries of the source, which are not always exact repeats. Equal entries are not always repeated. A structure can be active in one record and inactive in another. The source made the active and inactive calls. How the source made its calls: active means hit-call score of the fitted dose curve at least 0.9, where 1 is the maximum; inactive means score below 0.9.

Legend:
[1] = ATG_ISRE_CIS: Attagene CIS-FACTORIAL HepG2 Assay for human Interferon Regulatory Factor 1 (IRF1) binding to an Interferon-Stimulated Response Element (ISRE) (AID 2282948); conditions: HepG2 ISRE cis-reporter (Attagene), mRNA transcription readout; actives raise or lower the signal
Outline: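 Signal reflects induction or loss of ISRE-linked reporter mRNA in transiently transfected HepG2 cells after a 24 h treatment, detected by fluorescent RT-PCR fragments on capillary electrophoresis and normalised to DMSO.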

[2] = ATG_M_32_CIS: Attagene CIS-FACTORIAL HepG2 Assay for M32 Transcription Factor (Internal Marker) (AID 2282949); conditions: HepG2 Attagene cis-factorial M32 reporter, mRNA; actives raise or lower the signal;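 further: background control marker of the multiplexed CIS panel rather than a real target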
Outline: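 Transient MRTU transfection of HepG2; 24 h compound treatment; TriZol RNA, oligo(dT) RT, reporter PCR, 6-FAM primer extension, HpaI cut, CE. Gain/loss of signal vs DMSO.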

[3] = ATG_M_06_CIS: Attagene CIS-FACTORIAL HepG2 Assay for M06 Transcription Factor (Internal Marker) (AID 2282950); conditions: HepG2 Attagene CIS-FACTORIAL M06 internal marker reporter; actives raise or lower the signal
Outline: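 Measured 24 h post-dosing in transiently transfected HepG2 cells, this internal-marker endpoint reports reporter mRNA via RT-PCR with fluorescent primer extension and capillary electrophoresis. DMSO served as negative control and baseline for bidirectional fitting.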

[4] = molecular target: Hypoxia-inducible factor 1-alpha (Homo sapiens) (UniProt Q16665); test: ATG_HIF1a_CIS: Attagene CIS-FACTORIAL HepG2 Assay for human Hypoxia Inducible Factor 1 (HIF1A) (AID 2282951); conditions: HepG2 Attagene cis-factorial HIF1a reporter transcription; actives raise or lower the signal
Hypoxia-inducible factor 1-alpha (Homo sapiens), sequence (Q16665 whole entry, looked up): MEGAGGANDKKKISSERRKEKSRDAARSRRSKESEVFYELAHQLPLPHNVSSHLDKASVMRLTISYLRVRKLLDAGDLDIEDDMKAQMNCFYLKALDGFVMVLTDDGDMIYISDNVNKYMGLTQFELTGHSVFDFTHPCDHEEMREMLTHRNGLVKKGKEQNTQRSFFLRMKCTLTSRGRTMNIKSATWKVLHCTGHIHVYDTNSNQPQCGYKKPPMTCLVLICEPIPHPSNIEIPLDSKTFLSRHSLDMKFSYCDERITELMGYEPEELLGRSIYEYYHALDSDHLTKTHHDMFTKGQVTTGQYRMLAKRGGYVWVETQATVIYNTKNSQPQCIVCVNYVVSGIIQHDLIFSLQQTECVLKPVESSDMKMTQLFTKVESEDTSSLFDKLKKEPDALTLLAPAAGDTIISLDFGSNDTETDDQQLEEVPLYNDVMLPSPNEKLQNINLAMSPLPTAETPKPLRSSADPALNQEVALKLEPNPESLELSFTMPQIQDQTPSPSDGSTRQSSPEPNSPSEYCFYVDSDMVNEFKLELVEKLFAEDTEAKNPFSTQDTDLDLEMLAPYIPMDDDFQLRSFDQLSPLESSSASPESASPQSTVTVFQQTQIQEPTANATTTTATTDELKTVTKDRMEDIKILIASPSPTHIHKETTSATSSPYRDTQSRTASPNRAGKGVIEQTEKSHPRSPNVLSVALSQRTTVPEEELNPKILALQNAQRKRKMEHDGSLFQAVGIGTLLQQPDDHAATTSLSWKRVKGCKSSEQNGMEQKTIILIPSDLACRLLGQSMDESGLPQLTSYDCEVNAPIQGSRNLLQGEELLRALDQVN
Outline: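 In this multiplexed cell assay, HepG2 cells bearing transfected cis reporters are dosed for 24 h and reporter mRNA is read by RT-PCR plus capillary electrophoresis; signal increases and decreases are both scored against DMSO.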

[5] = molecular target: Heat shock factor protein 1 (Homo sapiens) (UniProt Q00613); test: ATG_HSE_CIS: Attagene CIS-FACTORIAL HepG2 Assay for human Heat Shock Transcription Factor 1 (HSE) (AID 2282953); conditions: HepG2 HSE cis-reporter, Attagene RNA transcription; actives raise or lower the signal
Heat shock factor protein 1 (Homo sapiens), sequence (Q00613 whole entry, looked up): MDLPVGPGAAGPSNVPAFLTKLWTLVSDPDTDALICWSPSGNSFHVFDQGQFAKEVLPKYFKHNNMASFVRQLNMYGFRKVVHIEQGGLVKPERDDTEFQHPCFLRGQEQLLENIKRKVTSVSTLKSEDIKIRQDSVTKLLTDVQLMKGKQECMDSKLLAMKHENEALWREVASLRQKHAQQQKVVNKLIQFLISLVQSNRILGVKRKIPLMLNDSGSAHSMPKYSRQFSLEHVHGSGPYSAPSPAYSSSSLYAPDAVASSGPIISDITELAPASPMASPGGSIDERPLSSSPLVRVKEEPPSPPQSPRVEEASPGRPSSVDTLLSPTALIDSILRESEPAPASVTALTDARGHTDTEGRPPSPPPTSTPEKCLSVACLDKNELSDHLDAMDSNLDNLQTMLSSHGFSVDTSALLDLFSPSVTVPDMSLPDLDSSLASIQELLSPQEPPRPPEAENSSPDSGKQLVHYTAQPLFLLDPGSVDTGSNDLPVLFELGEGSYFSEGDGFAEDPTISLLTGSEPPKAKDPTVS
Outline: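 Reporter mRNA induction in HepG2 is measured 24 h after dosing, using transiently transfected multiplexed cis-regulated reporter units. Signal comes from capillary electrophoresis of labelled RT-PCR products, with DMSO as negative control.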

[6] = ATG_MRE_CIS: Attagene CIS-FACTORIAL HepG2 Assay for human Metal Responsive Element (MRE) (AID 2282954); conditions: HepG2 MRE cis-reporter transcription, Attagene multiplex; actives raise or lower the signal
Outline: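 Readout: capillary electrophoresis of 6-FAM-labelled, HpaI-digested RT-PCR reporter products. System: HepG2 cells carrying transient multiplexed cis reporters, dosed 24 h. Analysis: bidirectional fit, DMSO baseline.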

[7] = molecular target: Paired box protein Pax-6 (Homo sapiens) (UniProt P26367); test: ATG_Pax6_CIS: Attagene CIS-FACTORIAL HepG2 Assay for human Paired Box 6 (PAX6) (AID 2282956); conditions: HepG2 CIS-FACTORIAL PAX6 reporter transcription, RNA readout; actives raise or lower the signal
Paired box protein Pax-6 (Homo sapiens), sequence (P26367 whole entry, looked up): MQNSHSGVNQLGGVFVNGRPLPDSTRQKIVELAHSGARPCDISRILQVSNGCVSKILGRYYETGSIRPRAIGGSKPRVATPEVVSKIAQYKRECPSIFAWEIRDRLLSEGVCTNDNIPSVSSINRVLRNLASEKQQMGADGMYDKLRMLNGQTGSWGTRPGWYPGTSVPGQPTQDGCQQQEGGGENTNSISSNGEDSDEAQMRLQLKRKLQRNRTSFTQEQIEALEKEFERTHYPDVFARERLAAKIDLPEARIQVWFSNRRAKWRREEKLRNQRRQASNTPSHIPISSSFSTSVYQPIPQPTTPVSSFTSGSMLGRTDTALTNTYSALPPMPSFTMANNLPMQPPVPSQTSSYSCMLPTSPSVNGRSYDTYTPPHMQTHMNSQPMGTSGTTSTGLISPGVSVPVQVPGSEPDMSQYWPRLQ
Outline: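 Values derive from bidirectional curve fitting of reporter mRNA signal relative to DMSO. HepG2 cells bearing transfected cis-regulated MRTUs were exposed for 24 h; transcripts were read by RT-PCR and capillary electrophoresis.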

[8] = ATG_PXRE_CIS: Attagene CIS-FACTORIAL HepG2 Assay for human Pregnane X Receptor Element (PXRE) (AID 2282957); conditions: HepG2 Attagene CIS-FACTORIAL PXRE reporter, mRNA; actives raise or lower the signal
Outline: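 Bidirectional activity, baselined to DMSO, derived from reporter mRNA fluorescence (RT-PCR plus capillary electrophoresis) in HepG2 cells bearing cis-promoter reporter units, 24 h exposure.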

[9] = ATG_PBREM_CIS: Attagene CIS-FACTORIAL HepG2 Assay for human Phenobarbital-responsive Enhancer Module (PBREM) (AID 2282955); conditions: HepG2 PBREM cis-reporter, Attagene multiplexed transcription; actives raise or lower the signal
Outline: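 After a 24 h incubation with test chemical, transfected HepG2 cells yield total RNA; reporter-specific RT-PCR products are fluorescently labelled, HpaI-digested and resolved by capillary electrophoresis against ROX size standards.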

[10] = molecular target: Hepatocyte nuclear factor 6 (Homo sapiens) (UniProt Q9UBC0); test: ATG_HNF6_CIS: Attagene CIS-FACTORIAL HepG2 Assay for human Hepatocyte Nuclear Factor 6 (HNF6) (AID 2282952); conditions: HepG2 Attagene cis-factorial HNF6 reporter transcription; actives raise or lower the signal
Hepatocyte nuclear factor 6 (Homo sapiens), sequence (Q9UBC0 whole entry, looked up, the tested form may be a part): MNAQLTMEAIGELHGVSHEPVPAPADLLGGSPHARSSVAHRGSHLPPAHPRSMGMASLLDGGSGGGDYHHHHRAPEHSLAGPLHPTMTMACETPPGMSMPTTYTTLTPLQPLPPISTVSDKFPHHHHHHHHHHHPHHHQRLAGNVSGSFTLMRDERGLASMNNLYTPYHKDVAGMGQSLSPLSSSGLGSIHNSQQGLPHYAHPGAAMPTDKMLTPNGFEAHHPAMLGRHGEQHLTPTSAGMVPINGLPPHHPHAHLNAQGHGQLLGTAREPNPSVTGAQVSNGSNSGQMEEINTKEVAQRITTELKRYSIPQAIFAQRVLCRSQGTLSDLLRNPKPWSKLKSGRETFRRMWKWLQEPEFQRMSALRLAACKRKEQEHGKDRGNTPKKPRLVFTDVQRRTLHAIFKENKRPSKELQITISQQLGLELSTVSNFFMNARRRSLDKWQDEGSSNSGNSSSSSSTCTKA
Outline: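 Twenty-four-hour chemical treatment of reporter-transfected HepG2 cells precedes RNA isolation, DNase-treated reverse transcription and PCR of reporter sequences. Labelled fragments are sized by capillary electrophoresis and fitted bidirectionally versus DMSO.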

Measured: AC50

NC(=S)Nc1ccccc1
not listed: [9] | [10]
inactive: all other assays above

CC(=O)C(Cl)C(=O)N(C)C (stereo unspecified)
active: [6] 100 µM
not listed: [10]
inactive: all other assays above

Clc1ccc(COC(Cn2ccnc2)c2ccc(Cl)cc2Cl)cc1 (stereo unspecified)
active: [8] 0.697 µM
not listed: [4]
inactive: all other assays above

Oc1cccc2cccnc12
active: [6] 148 µM | [8] 27.5 µM and 95.5 µM
inactive: [1] | [2] | [3] | [10] | [5] | [6] | [9] | [7]

COc1ccccc1OC
not listed: [10]
inactive: all other assays above

CCSC(C)CC1CC(=O)C(C(CC)=NOC/C=C/Cl)=C(O)C1 (stereo unspecified)
active: [8] 5.61 µM
not listed: [9] | [10]
inactive: all other assays above

CCC[CH2][Sn]([CH2]CCC)([CH2]CCC)[O]C(=O)c1ccccc1
not listed: [5] | [9]
inactive: all other assays above

C=CC#N
not listed: [10]
inactive: all other assays above

CC1CN1P(=O)(N1CC1C)N1CC1C (stereo unspecified)
not listed: [10]
inactive: all other assays above

Cc1cc(=O)[nH]o1
active: [8] 42.8 µM
not listed: [9] | [10]
inactive: all other assays above

O=[N+]([O-])c1ccc2c3c(cccc13)CC2
active: [4] 26.7 µM | [8] 4.23 µM
inactive: [1] | [2] | [3] | [6] | [7]

COc1cc2c(cc1OC)[C@@]13CCN4CC5=CCO[C@H]6CC(=O)N2[C@H]1[C@H]6[C@H]5C[C@H]43
active: [4] 30.3 µM | [8] 36.6 µM
not listed: [10]
inactive: all other assays above

Cc1ccc(N)cc1Cl
not listed: [4]
inactive: all other assays above

ClCCBr
not listed: [5] | [7] | [10]
inactive: all other assays above

CCOP(OCC)OCC
not listed: [10]
inactive: all other assays above

Cc1ccccc1C(=O)Nc1cccc(OC(C)C)c1
active: [8] 2.89 µM
not listed: [7] | [10]
inactive: all other assays above

CC12CC1(C)C(=O)N(c1cc(Cl)cc(Cl)c1)C2=O (stereo unspecified)
inactive: [1] | [2] | [3] | [4] | [5] | [6] | [9] | [7]
active: [9] 11.1 µM | [8] 4.87 µM [middle of 4 runs]

[O-][Cl+2]([O-])O
active: [8] 69 µM
not listed: [7] | [10]
inactive: all other assays above

C[C@]12CCC(=O)C[C@@H]1CC[C@@H]1[C@@H]2CC[C@]2(C)[C@@H](O)CC[C@@H]12
active: [6] 87 µM and 42.6 µM | [8] 23.4 µM and 23.5 µM and 9.49 µM
inactive: [1] | [2] | [3] | [10] | [5] | [6]

ClC(Cl)=C(Cl)C(Cl)=C(Cl)Cl
inactive: [2] | [3] | [4] | [7]
active: [1] 100 µM | [5] 144 µM | [6] 152 µM | [8] 130 µM

COC[C@H](C)N(C(=O)CCl)c1c(C)csc1C
active: [8] 30.6 µM
not listed: [7] | [9]
inactive: all other assays above

Cc1ccccc1N
not listed: [4]
inactive: all other assays above

CCCCCCCCC(=O)NCc1ccc(O)c(OC)c1
active: [5] 125 µM | [6] 131 µM | [8] 26.2 µM
not listed: [4] | [10]
inactive: all other assays above

O=C(Cc1ccccc1)c1ccccc1
active: [8] 27.2 µM
not listed: [4] | [7] | [10]
inactive: all other assays above

C=CCc1ccc(OC)cc1
active: [8] 26.6 µM
not listed: [4]
inactive: all other assays above
